# Reference: PubChem BioAssay AID1159580 (chemical genetic matrix, 2015)
# The whole screen tested about 5,500 compounds, of which about 2,000 (36%) were called active. Roughly 18% stayed inconclusive and do not appear here. Some of the results follow. Unmarked numbers belong to inactive results. Rule as the data show it: active = normalized growth mostly below about 0.91 (no sharp cut-off); inconclusive = no clear call, values can overlap the other calls; inactive = mostly above about 0.92.
# Experiment: chemical genetic growth profiling, strain panel (AID 1159580);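 also: tested at 20 µM; growth read once vehicle control cultures reached saturation at 30 °C; 1 = growth at the plate median or of vehicle wells; lower values mean less growth of the strain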
# Details: growth OD
smiles,measurement,setting,value
CCOc1ccc(Cc2nccc3cc(OCC)c(OCC)cc23)cc1OCC,normalized growth,"S. cerevisiae deletion strains, locus YJR075W, strain HOC1, hits give low values",0.92
same,normalized growth,"S. cerevisiae deletion strains, locus YKL009W, strain mrt4, hits give low values",0.969
same,normalized growth,"S. cerevisiae deletion strains, locus YKL068W, hits give low values",0.986
same,normalized growth,"S. cerevisiae deletion strains, locus YKL085W, strain MDH1 (second series), hits give low values",0.985
same,normalized growth,"S. cerevisiae deletion strains, locus YKL085W, strain MDH1, hits give low values",0.985
same,normalized growth,"S. cerevisiae deletion strains, locus YKL160W, strain elf1, hits give low values",0.98
same,normalized growth,"S. cerevisiae deletion strains, locus YKL190W, strain CNB1, hits give low values",0.98
same,normalized growth,"S. cerevisiae deletion strains, locus YKR001C, strain vps1, hits give low values",0.88 (active)
same,normalized growth,"S. cerevisiae deletion strains, locus YKR026C, strain gcn3, hits give low values",0.975
same,normalized growth,"S. cerevisiae deletion strains, locus YKR091W, strain srl3, hits give low values",0.979
same,normalized growth,"S. cerevisiae deletion strains, locus YLL001W, strain dnm1, hits give low values",0.96
same,normalized growth,"S. cerevisiae deletion strains, locus YLL026W, hits give low values",0.984
same,normalized growth,"S. cerevisiae deletion strains, locus YLL041C, strain sdh2, hits give low values",0.975
same,normalized growth,"S. cerevisiae deletion strains, locus YLR027C, strain aat2, hits give low values",0.97
same,normalized growth,"S. cerevisiae deletion strains, locus YLR039C, strain RIC1, hits give low values",0.878
same,normalized growth,"S. cerevisiae deletion strains, locus YLR058C, strain SHM2, hits give low values",0.949
same,normalized growth,"S. cerevisiae deletion strains, locus YLR102C, strain apc9, hits give low values",0.978
same,normalized growth,"S. cerevisiae deletion strains, locus YLR113W, strain HOG1, hits give low values",1.02
same,normalized growth,"S. cerevisiae deletion strains, locus YLR221C, strain rsa3, hits give low values",0.982
same,normalized growth,"S. cerevisiae deletion strains, locus YLR258W, strain gsy2, hits give low values",0.968
same,normalized growth,"S. cerevisiae deletion strains, locus YLR262C, strain YPT6 (second series), hits give low values",0.871
same,normalized growth,"S. cerevisiae deletion strains, locus YLR262C, strain YPT6, hits give low values",0.861
same,normalized growth,"S. cerevisiae deletion strains, locus YLR268W, strain sec22, hits give low values",0.873 (active)
same,normalized growth,"S. cerevisiae deletion strains, locus YLR320W, strain mms22, hits give low values",0.949
same,normalized growth,"S. cerevisiae deletion strains, locus YLR330W, strain CHS5, hits give low values",0.979
same,normalized growth,"S. cerevisiae deletion strains, locus YLR342W, strain FKS1 (second series), hits give low values",0.901
same,normalized growth,"S. cerevisiae deletion strains, locus YLR342W, strain FKS1, hits give low values",0.963
same,normalized growth,"S. cerevisiae deletion strains, locus YLR357W, strain rsc2, hits give low values",0.899
same,normalized growth,"S. cerevisiae deletion strains, locus YLR370C, strain arc18, hits give low values",0.977
same,normalized growth,"S. cerevisiae deletion strains, locus YLR371W, strain rom2, hits give low values",0.966
same,normalized growth,"S. cerevisiae deletion strains, locus YLR384C, strain iki3, hits give low values",0.989
same,normalized growth,"S. cerevisiae deletion strains, locus YLR418C, strain cdc73, hits give low values",0.772 (active)
same,normalized growth,"S. cerevisiae deletion strains, locus YML016C, strain PPZ1, hits give low values",0.973
same,normalized growth,"S. cerevisiae deletion strains, locus YML032C, strain rad52, hits give low values",0.943
same,normalized growth,"S. cerevisiae deletion strains, locus YML120C, strain ndi1, hits give low values",0.965
same,normalized growth,"S. cerevisiae deletion strains, locus YML124C, strain tub3, hits give low values",0.979
same,normalized growth,"S. cerevisiae deletion strains, locus YMR058W, strain fet3, hits give low values",0.967
same,normalized growth,"S. cerevisiae deletion strains, locus YMR078C, strain ctf18, hits give low values",0.957
same,normalized growth,"S. cerevisiae deletion strains, locus YMR125W, strain sto1, hits give low values",1.01
same,normalized growth,"S. cerevisiae deletion strains, locus YMR129W, hits give low values",0.984
same,normalized growth,"S. cerevisiae deletion strains, locus YMR205C, strain PFK2, hits give low values",0.938
same,normalized growth,"S. cerevisiae deletion strains, locus YMR223W, strain ubp8, hits give low values",0.971
same,normalized growth,"S. cerevisiae deletion strains, locus YMR231W, strain pep5, hits give low values",0.979
same,normalized growth,"S. cerevisiae deletion strains, locus YMR307W, strain GAS1, hits give low values",0.769
same,normalized growth,"S. cerevisiae deletion strains, locus YNL067W, strain RPL9B, hits give low values",0.935
same,normalized growth,"S. cerevisiae deletion strains, locus YNL071W, strain lat1, hits give low values",0.985
same,normalized growth,"S. cerevisiae deletion strains, locus YNL128W, strain TEP1, hits give low values",0.967
same,normalized growth,"S. cerevisiae deletion strains, locus YNL153C, strain GIM3, hits give low values",0.961
same,normalized growth,"S. cerevisiae deletion strains, locus YNL183C, strain NPR1, hits give low values",0.899
same,normalized growth,"S. cerevisiae deletion strains, locus YNL209W, strain ssb2, hits give low values",0.98
same,normalized growth,"S. cerevisiae deletion strains, locus YNL233W, strain BNI4, hits give low values",0.917
same,normalized growth,"S. cerevisiae deletion strains, locus YNL248C, strain rpa49, hits give low values",0.942
same,normalized growth,"S. cerevisiae deletion strains, locus YNL250W, strain rad50, hits give low values",0.98
same,normalized growth,"S. cerevisiae deletion strains, locus YNL271C, strain bni1, hits give low values",0.979
same,normalized growth,"S. cerevisiae deletion strains, locus YNL298W, strain CLA4, hits give low values",0.993
same,normalized growth,"S. cerevisiae deletion strains, locus YNL307C, strain MCK1, hits give low values",0.875 (active)
same,normalized growth,"S. cerevisiae deletion strains, locus YNL322C, strain KRE1 (second series), hits give low values",0.982
same,normalized growth,"S. cerevisiae deletion strains, locus YNL322C, strain KRE1, hits give low values",0.986
same,normalized growth,"S. cerevisiae deletion strains, locus YNR049C, strain mso1, hits give low values",0.965
same,normalized growth,"S. cerevisiae deletion strains, locus YNR052C, strain pop2, hits give low values",0.974
same,normalized growth,"S. cerevisiae deletion strains, locus YOL006C, strain TOP1, hits give low values",0.771
same,normalized growth,"S. cerevisiae deletion strains, locus YOL012C, strain htz1",1.53
same,normalized growth,"S. cerevisiae deletion strains, locus YOL147C, strain pex11, hits give low values",0.969
same,normalized growth,"S. cerevisiae deletion strains, locus YOR001W, strain rrp6, hits give low values",0.966
same,normalized growth,"S. cerevisiae deletion strains, locus YOR061W, strain CKA2, hits give low values",0.978
same,normalized growth,"S. cerevisiae deletion strains, locus YOR069W, strain VPS5, hits give low values",0.98
same,normalized growth,"S. cerevisiae deletion strains, locus YOR070C, strain gyp1, hits give low values",0.976
same,normalized growth,"S. cerevisiae deletion strains, locus YOR080W, strain dia2, hits give low values",0.977
same,normalized growth,"S. cerevisiae deletion strains, locus YOR083W, strain WHI5, hits give low values",0.95
same,normalized growth,"S. cerevisiae deletion strains, locus YOR106W, strain vam3, hits give low values",0.928
same,normalized growth,"S. cerevisiae deletion strains, locus YOR136W, strain idh2, hits give low values",0.974
same,normalized growth,"S. cerevisiae deletion strains, locus YOR144C, strain elg1, hits give low values",0.974
same,normalized growth,"S. cerevisiae deletion strains, locus YOR184W, strain ser1, hits give low values",0.899
same,normalized growth,"S. cerevisiae deletion strains, locus YOR231W, strain MKK1, hits give low values",0.978
same,normalized growth,"S. cerevisiae deletion strains, locus YOR265W, strain rbl2, hits give low values",0.993
same,normalized growth,"S. cerevisiae deletion strains, locus YOR270C, strain vph1, hits give low values",0.849
same,normalized growth,"S. cerevisiae deletion strains, locus YOR290C, strain snf2, hits give low values",0.974
same,normalized growth,"S. cerevisiae deletion strains, locus YOR316C, strain cot1, hits give low values",0.967
same,normalized growth,"S. cerevisiae deletion strains, locus YPL051W, strain arl3, hits give low values",0.948
same,normalized growth,"S. cerevisiae deletion strains, locus YPL055C, strain LGE1, hits give low values",0.906
same,normalized growth,"S. cerevisiae deletion strains, locus YPL078C, strain atp4, hits give low values",0.962
same,normalized growth,"S. cerevisiae deletion strains, locus YPL106C, strain sse1, hits give low values",0.999
same,normalized growth,"S. cerevisiae deletion strains, locus YPL240C, strain hsp82, hits give low values",0.991
same,normalized growth,"S. cerevisiae deletion strains, locus YPL241C, strain CIN2, hits give low values",0.984
same,normalized growth,"S. cerevisiae deletion strains, locus YPL256C, strain CLN2, hits give low values",0.963
same,normalized growth,"S. cerevisiae deletion strains, locus YPR119W, strain clb2, hits give low values",0.964
same,normalized growth,"S. cerevisiae deletion strains, locus YPR141C, strain kar3, hits give low values",0.974
same,normalized growth,"S. cerevisiae deletion strains, locus YPR163C, strain tif3, hits give low values",0.898 (active)
same,normalized growth,"S. cerevisiae deletion strains, locus YPR167C, strain met16, hits give low values",0.97
same,normalized growth,"S. cerevisiae deletion strains, strain wtn01, hits give low values",0.924
same,normalized growth,"S. cerevisiae strains, strain wild type, hits give low values",0.961
